The list is not random: actives were taken first. Their share in the collection is about 5.4%.
p53 reactivation: mutant p53 re-activation in reporter cells; Potency, µM (series often up to 92.2 µM), most hits filed as activators; 0.063% of 320,000 active; H1299 p53-A138V BP100-luciferase reporter, luminescence, 24 h; AID 504706; further: nearly all actives have a fitted effect of over 45% in size
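p53-null H1299 cells stably carrying temperature-sensitive p53-A138V and a BP100-luciferase reporter were pinned with compounds (4-point, 1:5 series) and held 24 hrs at 37 deg C. Luminescence was read 10 min after detection reagent.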
VP16 counter: inhibits Gal4-VP16 luciferase reporter, ROR gamma counter-screen. Drosophila S2 Gal4-VP16 UAS-luciferase, luminescence, 20 h. Potency, µM (highest dose often 53.6 µM), usual class: inhibitors. 3.5% of 310,000 active. AID 2546;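 further: Gal4-VP16 expression switched on by copper sulfate through the metallothionein promoter; nearly all actives have a fitted effect of over 50% in size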
Six1-Eya2 blk: inhibitors of human Six1/Eya2 interaction. Q15475+O00167. AlphaScreen GST-Six1/His-Eya2 binding, biochemical; active compounds read low. activity change, % (concentration not given with the values). 0.56% of 360,000 active. AID 651725; in the data active means activity change below about -65%; inconclusive means mostly about -30% to -63%
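Six1/Eya2 binding was read as AlphaScreen signal after compounds were pinned into GST-Six1 plus His-tagged Eya2 (5X stock 250/500 nM) in pH 8.0 Tris/NaCl/TCEP buffer, beads added, then incubated 1 h, 37 C, dark.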
RORg inh: inhibitors of mouse ROR gamma transcriptional activity; 5.4% of 310,000 active; P51450; Potency, µM (series often up to 53.6 µM), hits mostly inhibitors; Drosophila S2 Gal4-RORgamma UAS-luciferase reporter, 20 h; further: nearly all actives have a fitted effect of over 60% in size
Target sequence (P51450 whole entry, looked up, the tested form may be a part): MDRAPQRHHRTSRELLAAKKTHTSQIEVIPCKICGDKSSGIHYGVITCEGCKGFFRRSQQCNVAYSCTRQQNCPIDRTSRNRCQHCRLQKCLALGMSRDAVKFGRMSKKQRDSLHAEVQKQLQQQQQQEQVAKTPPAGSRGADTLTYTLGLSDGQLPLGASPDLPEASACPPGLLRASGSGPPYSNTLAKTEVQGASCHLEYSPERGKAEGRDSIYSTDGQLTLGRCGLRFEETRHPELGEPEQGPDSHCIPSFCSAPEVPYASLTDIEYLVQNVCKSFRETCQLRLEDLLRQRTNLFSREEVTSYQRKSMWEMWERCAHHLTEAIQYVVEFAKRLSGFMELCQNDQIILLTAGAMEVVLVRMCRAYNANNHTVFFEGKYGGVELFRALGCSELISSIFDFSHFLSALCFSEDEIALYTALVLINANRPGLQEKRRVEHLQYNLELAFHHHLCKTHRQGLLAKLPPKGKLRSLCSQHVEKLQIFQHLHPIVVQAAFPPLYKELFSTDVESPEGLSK
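Luminescence from a UAS-regulated Photinus luciferase reporter in stably transfected Drosophila Schneider cells is measured; decreased signal marks ROR gamma inhibition. Fusion expression is induced by 700 uM copper sulfate for 20 hr.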
CtBP-E1A inh: CtBP/E1A binding inhibition | AlphaScreen GST-E1A/His-CtBP binding, 1536-well; active compounds read low | activity change, % (concentration not given with the values) | 0.49% of 340,000 active | AID 651724; in the data active means activity change below about -65%; inconclusive means mostly about -30% to -63%
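AlphaScreen with 125 nM GST-E1A and 125 nM His-CtBP (5X stocks) in Tris pH 8.0, 300 mM NaCl, BSA, Tween 20, TCEP. Compounds preincubated 2 h at 37 deg C, then glutathione donor/nickel acceptor beads added for 1 h at 37 deg C in dark.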
Of the large screens only hits and unclear results are named; the others gave an inactive call. Unless noted, the call rests on the fitted dose curve; in most records, active means well fitted curve in the direction sought with a large enough effect; inconclusive means small, poorly fitted or top-dose-only effect, or another doubt; inactive means no such curve, though single readings can be large; an effect the other way counts as inactive or inconclusive.

Nc1nonc1-n1nnc(C(=O)N/N=C/c2c(Cl)cccc2Cl)c1CSC1=NCCS1	CtBP-E1A inh inconclusive
CCC(CC)C(=O)N(CCc1ccc(OC)cc1)Cc1nc2ccccc2c(=O)[nH]1	VP16 counter 10µM, RORg inh 5µM
COc1ccc(C(=O)N2CCC3(CCCN(c4ccncc4)C3)CC2)cc1	none (no result: p53 reactivation, Six1-Eya2 blk, CtBP-E1A inh)
Oc1ccc(Cl)cc1/C=C/c1ccc2cccc(O)c2n1	p53 reactivation inconclusive, VP16 counter 4.5µM, RORg inh 3.2µM
CN(C)c1ccc(/C=N/NC(=S)NCc2ccccc2)cc1	VP16 counter 2.8µM, Six1-Eya2 blk inconclusive, RORg inh 0.45µM, CtBP-E1A inh inconclusive
O=C(N/N=C\c1cn[nH]c1-c1ccccc1)c1ccc([N+](=O)[O-])cc1	RORg inh 11µM
COc1cccc(CNC(=O)CCSCc2ccccc2F)c1	none
COc1ccc(CN(C(=O)c2cccs2)C(C(=O)NC2CCCCC2)c2ccc3ncccc3c2)cc1 (stereo unspecified)	RORg inh 35µM
Cc1ccc(C(O)(C(=O)NNc2ccc3ccccc3n2)c2ccc(C)cc2)cc1	VP16 counter 8.91µM, RORg inh 10µM
COC1C(O)C(CO)OC1n1cnc2c(NC3CCCCC3)ncnc21 (stereo unspecified)	none (no result: p53 reactivation, Six1-Eya2 blk, CtBP-E1A inh)
CC(=O)Nc1ccc2nc(CN3CCC(CO)(CCc4ccccc4)CC3)ccc2c1	none
S=C1NCCc2ccccc2C1c1ccccc1 (stereo unspecified)	VP16 counter 0.16µM, RORg inh 0.22µM
COc1ccccc1OCc1nc(C#N)c(NCCCn2ccnc2)o1	none
C=CCn1c(N2CCCC2)nc2c1c(=O)[nH]c(=O)n2C	none
O=C(N/N=C/c1sc2ccccc2c1O)c1ccccc1	p53 reactivation 14µM, VP16 counter 1.6µM, Six1-Eya2 blk -87, RORg inh 1.8µM, CtBP-E1A inh inconclusive
Cc1cc(Nc2ccc3ccccc3c2)n2ncnc2n1	VP16 counter inconclusive, RORg inh 6.3µM
CCCCCC(=O)NNC1=NCC(Cc2ccccc2)S1 (stereo unspecified)	VP16 counter inconclusive, RORg inh 1.4µM
Cc1nc2c(-c3ccc(Cl)cc3)c(C)[nH]n2c(=O)c1Cc1ccccc1	VP16 counter inconclusive, Six1-Eya2 blk -76, RORg inh 1.4µM, CtBP-E1A inh -82
Nn1cnnc1N/N=C/c1ccccc1C(F)(F)F	none (no result: CtBP-E1A inh)
CCC(C)(C)NC(=O)COc1ccc(C(=O)c2ccccc2)cc1	VP16 counter 13µM
CNS(=O)(=O)c1cnccc1N1CCN(c2cccc(C(F)(F)F)c2)CC1	none
Oc1ccc(-c2nc(=S)[nH][nH]2)cc1	RORg inh inconclusive
COc1ccc(C(C(=O)NC2CCCC2)N(Cc2cccnc2)C(=O)Cc2cccs2)c(OC)c1 (stereo unspecified)	RORg inh 10µM
CCN1C/C(=C/c2ccc(OC)c(O)c2)C(=O)/C(=C/c2ccc(OC)c(O)c2)C1	VP16 counter inconclusive, RORg inh 6.3µM (no result: CtBP-E1A inh)
O=C1C2CCCN2C(c2ccc(Cl)cc2)N1c1nccs1 (stereo unspecified)	RORg inh 13µM
CCOc1ccc(-c2cnc3n2CCCCC3)cc1	VP16 counter inconclusive, RORg inh 11µM
Cc1nn(-c2ccccc2)c(Cl)c1/C=N/Nc1nc2ccccc2n1C	VP16 counter 3.5µM, RORg inh 1.1µM (no result: CtBP-E1A inh)
Cc1c(CCC(=O)O)c(=O)oc2cc(OCc3ccccc3Br)ccc12	VP16 counter 3.2µM (no result: CtBP-E1A inh)
CCOC(=O)c1c(C)oc2c(CN3CCN(C)CC3)c(Br)c(OC)c(O)c12	VP16 counter 18µM, RORg inh inconclusive
CCC(O)CNc1nc(-n2nc(C)cc2C)nc2sc3c(c12)CCCC3 (stereo unspecified)	VP16 counter inconclusive, RORg inh 2.5µM (no result: Six1-Eya2 blk, CtBP-E1A inh)
COc1cccc(C(=O)NCCS(=O)(=O)NCCCc2ccccc2)c1	none (no result: VP16 counter, RORg inh)
O=C(Cn1cnc2ccccc21)Nc1ccc(SC(F)F)cc1	VP16 counter 7.9µM, RORg inh 4µM
O=Cc1ccc(B(O)O)cc1	none (no result: p53 reactivation, Six1-Eya2 blk, CtBP-E1A inh)
C=CCNC(=S)NN(c1ccccc1)c1ccccc1	VP16 counter 6.3µM, RORg inh 2µM
COc1cc(CNCc2ccccn2)ccc1OCc1ccc(Cl)cc1	p53 reactivation inconclusive, Six1-Eya2 blk inconclusive, CtBP-E1A inh inconclusive
CC1c2cc3c(cc2CCN1C(=O)c1cccc(F)c1)OCCCO3 (stereo unspecified)	none
C[n+]1c(-c2ccccc2)cc2c(=Cc3ccccc3)c3ccccc3n21	Six1-Eya2 blk inconclusive (no result: p53 reactivation, VP16 counter, RORg inh)
Cc1ccccc1C(=O)N/N=C/c1cccc2ccccc12	none
COc1ccccc1CN1CCC(CNS(=O)(=O)c2cc(-c3onc(C)c3C)ccc2OC)CC1	none
CCCC(=O)NC(c1cccc([N+](=O)[O-])c1)c1ccc2cccnc2c1O (stereo unspecified)	Six1-Eya2 blk -91.3, CtBP-E1A inh inconclusive (no result: p53 reactivation, VP16 counter, RORg inh)
O=C(Nc1ccc(Cl)cc1C(=O)Nc1ccccn1)c1ccco1	VP16 counter inconclusive, RORg inh 13µM
NC(=O)C1CCN(c2ccnc3cc(Cl)ccc23)CC1	none
O=C(COC(=O)Cc1c(F)cccc1Cl)NC1CCS(=O)(=O)C1 (stereo unspecified)	none (no result: VP16 counter, RORg inh)
O=C(/C=C/c1ccco1)Nc1nc(-c2ccc(F)c(F)c2)cs1	none (no result: CtBP-E1A inh)
Cc1ccccc1Nc1c(-c2cccnc2)nc2ccccn12	none
COc1cccc(NC(=O)CN(C)C(=O)c2cc(-c3ccccc3)nc3ccc(C)cc23)c1	none (no result: p53 reactivation, VP16 counter, RORg inh)
CCCCNC(=S)NNC(=O)c1csc(C)c1CC	RORg inh 2.8µM
CCOC(=O)c1c(-c2ccc(C)o2)csc1NC(=S)NC(=O)c1cccs1	VP16 counter 2.5µM, RORg inh 1.4µM
CCCSc1cc(N2CCOCC2)nc(-c2ccccc2Cl)n1	none
CCc1nnc(NC(=O)CSc2nccn2-c2cccc(C)c2C)s1	VP16 counter 18µM, RORg inh 2.8µM
COc1cccc2c1C(=O)CC1C2CCC2CC(=O)CCC21C (stereo unspecified)	none (no result: p53 reactivation, VP16 counter, RORg inh)
CCOC(=O)C1CCN(c2ncnc3c2cnn3-c2ccc(Cl)cc2)CC1	VP16 counter inconclusive, RORg inh 1.4µM
CCOc1ccc(C(C)NC(=S)NC2CCCCC2)cc1 (stereo unspecified)	VP16 counter 10µM, RORg inh 3.2µM
S=c1nc(-c2cccc(Cl)c2)[nH][nH]1	VP16 counter inconclusive, RORg inh 12.6µM
CCCCN1C(=O)NC(c2ccc(OC)cc2)C(C(=O)OCc2ccccc2)=C1C (stereo unspecified)	none (no result: p53 reactivation)
CC(C)c1ccc(/C=N/NC(=O)CC(=O)NCc2ccccc2)cc1	none (no result: CtBP-E1A inh)
COc1ccccc1-c1nnc(NC(=O)C2=COCCO2)o1	p53 reactivation inconclusive, VP16 counter 2.8µM, RORg inh 2.2µM
CCSc1nnc(NC(=O)CSc2nnc(CNC(=O)c3ccc(OC)c(OC)c3)o2)s1	VP16 counter inconclusive, RORg inh 18µM
CCOc1cc(C(=O)NCCN2C(=O)S/C(=C\c3cccnc3)C2=O)cc(OCC)c1OCC	none (no result: CtBP-E1A inh)
